Source: PubChem BioAssay (National Center for Advancing Translational Sciences (NCATS))
In the library only some 3.3% were active in any assay of this set; here they are far more common.
AmpC detergent: qHTS Inhibitors of AmpC Beta-Lactamase (assay with detergent). 370,000 compounds, 0.041% hits. AID 485294, 2010. AmpC hydrolysis of nitrocefin, absorbance 480 nm, 0.01% Triton. Potency, µM (series often up to 114 µM), usual class: inhibitors. P00811; further: nearly all actives have a fitted effect of over 25% in size
Target sequence (P00811 whole entry, looked up): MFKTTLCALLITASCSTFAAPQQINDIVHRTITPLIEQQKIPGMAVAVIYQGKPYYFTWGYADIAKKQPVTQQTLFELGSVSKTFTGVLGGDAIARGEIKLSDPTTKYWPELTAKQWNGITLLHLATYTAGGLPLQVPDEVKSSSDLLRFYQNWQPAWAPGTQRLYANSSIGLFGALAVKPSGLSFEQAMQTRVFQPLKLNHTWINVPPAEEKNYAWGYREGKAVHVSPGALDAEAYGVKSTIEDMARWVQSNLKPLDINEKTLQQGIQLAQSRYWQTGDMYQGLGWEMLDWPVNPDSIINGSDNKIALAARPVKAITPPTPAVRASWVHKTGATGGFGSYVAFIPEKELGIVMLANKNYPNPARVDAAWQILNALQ
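20 mM phosphate pH 7.0 + 0.01% (detergent screen) or 0.0001% Triton X-100; 5.3 nM AmpC reagent; cpd preinc 15 min RT; nitrocefin (800 uM stock) to start; A480 q20 s × 4 min; Activity was normalised to no-enzyme and no-compound control wells.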
AmpC inh no detg: qHTS Inhibitors of AmpC Beta-Lactamase (assay without detergent); P00811; AmpC nitrocefin hydrolysis, absorbance 480 nm, 0.0001% Triton; Potency, µM (doses to about 57.1 µM), hits mostly inhibitors; 330,000 compounds, 0.52% hits; AID 485341, 2010; further: nearly all actives have a fitted effect of over 20% in size
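AmpC (5.3 nM in the dispensed reagent) in 20 mM phosphate pH 7.0 with 0.01% (detergent screen) or 0.0001% Triton X-100 was preincubated with compounds for 15 min at room temperature. Nitrocefin was then added from an 800 uM solution, and hydrolysis was followed at 480 nm.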
Sm TGR block: qHTS Assay for the Inhibitors of Schistosoma Mansoni Peroxiredoxins; 360,000 compounds, 3% hits; purified TGR, DTNB reduction, TNB absorbance 405 nm; Potency, µM (top dose mostly 114 µM), actives largely listed as inhibitors; AID 485364, 2010; further: nearly all actives have a fitted effect of over 60% in size
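Kinetic colorimetric format: TGR-catalysed, NADPH-driven DTNB reduction monitored via TNB absorbance. Enzyme dispensed at 20 nM; compound exposure 15 min at room temperature before reaction start.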
A number is an active result. The call rests on the fitted dose curve; in most records, active means well fitted curve in the direction sought with a large enough effect; inconclusive means small, poorly fitted or top-dose-only effect, or another doubt; inactive means no such curve, though single readings can be large; an effect the other way counts as inactive or inconclusive.

Screening S=c1[nH]cnc2scc(-c3ccc(Cl)cc3)c12 returned AmpC detergent inactive, AmpC inh no detg 8.9µM and Sm TGR block inactive.
CC(C)C(CC(=O)NCc1ccco1)c1ccco1 (stereo not given) was read as AmpC detergent inactive, AmpC inh no detg inactive and Sm TGR block 22.4µM.
O=C1CS/C(=N/N=C/c2ccccc2)N1Cc1ccco1 was read as AmpC detergent inactive, AmpC inh no detg inactive and Sm TGR block 40µM.
COc1ccc(S(=O)(=O)NCCc2csc3nc(-c4cccc(C)c4)nn23)cc1F was read as AmpC detergent inactive and Sm TGR block inactive.
N#Cc1nc(COc2ccccc2F)oc1NCCCn1ccnc1 was read as AmpC detergent inactive, AmpC inh no detg inactive and Sm TGR block 25µM.
`Clc1ccc(Cn2cccn2)cn1` gave AmpC detergent inactive, AmpC inh no detg inactive and Sm TGR block inactive.
For CCc1ccccc1NC(=O)CSc1nc(-c2cccc(Cl)c2)nc2c1Cc1c(CO)cnc(C)c1O2 the results were AmpC detergent inactive and Sm TGR block inactive.
Cc1nnc(SCc2ccc([N+](=O)[O-])cc2)o1 was read as AmpC detergent inactive, AmpC inh no detg inactive and Sm TGR block inactive.
OCCCc1n[nH]c(=S)n1-c1ccccc1 was read as AmpC detergent inactive, AmpC inh no detg inactive and Sm TGR block 44.7µM.
For COc1cc(CNc2ccccc2SC)ccc1O the results were AmpC detergent inconclusive, AmpC inh no detg inactive and Sm TGR block 2.24µM.
Screening Cc1ccc(C(=O)NCC(=O)Nc2ccncc2)cc1C returned AmpC detergent inconclusive, AmpC inh no detg inactive and Sm TGR block inactive.
For COc1ccc(NS(=O)(=O)c2cccs2)cc1S(=O)(=O)N1CCCCC1 the results were AmpC detergent inconclusive, AmpC inh no detg inactive and Sm TGR block inactive.
For Cc1ccc(NC(=O)Cn2c(=O)n(Cc3ccco3)c(=O)c3sc4ccccc4c32)c(C)c1 the results were AmpC detergent inactive and Sm TGR block inactive.
COC(=O)CN1C(C(=O)c2ccccc2)=C(OC(=O)c2ccc(F)cc2)c2ccccc2S1(=O)=O was read as AmpC detergent inactive and Sm TGR block inactive.
Fc1ccccc1-n1ncc2c1ncn1nc(Cc3ccccc3)nc21 was read as AmpC detergent inactive and Sm TGR block inactive.
Screening O=C(/C=C\N1CCOCC1)c1ccc(Br)cc1 returned AmpC detergent inactive, AmpC inh no detg inactive and Sm TGR block 15.8µM.
Screening Cc1cc(C)cc(-n2ncc3c2CCCC3NC(=O)CCN2Cc3ccccc3C2=O)c1 (stereo not given) returned AmpC detergent inactive, AmpC inh no detg inactive and Sm TGR block inactive.
CC(C)(C)OC(=O)N1CCC(c2c(C(=O)NCc3cccc(Cl)c3)cnn2-c2ccc(F)cc2)CC1 was read as AmpC detergent inactive and Sm TGR block inactive.
`O=C(CCNC(=O)c1ccccc1)Oc1ccc([N+](=O)[O-])cc1` gave AmpC detergent inactive, AmpC inh no detg inactive and Sm TGR block inactive.
`Cc1cc(-c2ccco2)c(C#N)c2nc3ccccc3n12` gave AmpC detergent inactive, AmpC inh no detg inactive and Sm TGR block 28µM.
